# Anthrax LF prot – anthrax lethal factor protease inhibition. multiplex microsphere protease cleavage assay, LF. inhibition, % at 10 µM. 0.12% of 360,000 active; also: plate controls were buffer without enzyme for full effect and enzyme alone for no effect
# MazF activator – MazEF (E. coli) toxin RNase activation; P0AE70; FAM/BHQ RNA-DNA oligo cleavage fluorescence, 5 h; activation, % at 20 µM; 0.32% of 350,000 active; in the data active = activation above about 50%
# Target sequence (P0AE70 whole entry, looked up): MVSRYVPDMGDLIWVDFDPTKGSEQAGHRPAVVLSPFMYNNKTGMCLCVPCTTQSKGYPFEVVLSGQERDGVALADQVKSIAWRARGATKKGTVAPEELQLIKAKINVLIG
# BoNT-F LC inh – inhibitors of Botulinum neurotoxin F light chain protease; Multiplex microsphere protease cleavage assay, flow cytometry; inhibition, % at 10 µM; 0.22% of 360,000 active; AID 588497; in the data active = inhibition above about 35%, passing the limit was not always enough; inconclusive = no clear call, values can overlap the other calls; also: plate controls were buffer without enzyme for full effect and enzyme alone for no effect
# Bead autofluor – counter-screen for toxin protease inhibitors: compound fluorescence; AID 624483; fluorescence intensity (test concentration not listed); compound autofluorescence counterscreen, microsphere flow cytometry; stronger effect = higher value; 3.1% of 360,000 active; in the data active = fluorescence intensity above about 16000; inconclusive = no clear call, values can overlap the other calls
# BoNT-A LC inh2 – BoNT A light chain protease inhibition | inhibition, % at 10 µM | AID 588499 | multiplex microsphere protease substrate cleavage, flow cytometry | 0.17% of 360,000 active; also: plate controls were buffer without enzyme for full effect and enzyme alone for no effect
# VHR inh abs – inhibitors of human VHR1 phosphatase (DUSP3) | P51452 | recombinant VHR phosphatase, pNPP absorbance | inhibition, % at 13.3 µM | 0.52% of 290,000 active | AID 1654; in the data active = inhibition above about 50%
# Target sequence (P51452 whole entry, looked up): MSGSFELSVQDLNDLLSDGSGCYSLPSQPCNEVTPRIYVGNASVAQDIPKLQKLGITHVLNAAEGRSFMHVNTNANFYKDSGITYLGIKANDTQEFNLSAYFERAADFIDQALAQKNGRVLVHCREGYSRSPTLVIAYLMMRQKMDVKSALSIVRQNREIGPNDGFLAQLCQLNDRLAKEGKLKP
# * marks the source's active call; other numbers are inactive results; ? = inconclusive; . = not tested or not shown. Sampled rows, rich in hits. Any-hit rate of the full collection: about 4.1%. Rule as the data show it, unless noted: active = inhibition above about 30%; inconclusive = no clear call, values can overlap the other calls; inactive = below that.
SMILES,Anthrax LF prot,MazF activator,BoNT-F LC inh,Bead autofluor,BoNT-A LC inh2,VHR inh abs
CC(C)(C)NS(=O)(=O)c1ccc(NC(=O)CS(=O)(=O)Cc2ccccc2)cc1,0,-1,?,4807,-2,15
CSCCC(NC(=O)c1ccccc1)C(=O)N1CC=C(c2ccccc2)CC1 (configuration not stated),0,1,9,5599,1,10
C#CC[N+]1(CC#Cc2ccccc2)CCCCC1,-7,8,-10,4488,-1,25
CN(C)c1ccc(NC(=O)C2CCCN(S(=O)(=O)c3ccccc3)C2)cc1 (configuration not stated),-1,8,-3,4454,-1,56*
O=[N+]([O-])c1ccc(Sc2cccc[n+]2[O-])c2nonc12,-18,104*,13,4845,5,27
CC(C)(CCO)Nc1ncnc2onc(-c3ccc(F)cc3)c12,2,9,4,3191,1,-7
Oc1ccccc1C1=Nc2ccccc2N=C(c2ccco2)C1,-5,56*,-5,9950,0,20
CC(Oc1ccccc1F)C(=O)NNC(=O)Cc1ccc(S(=O)(=O)N2CCOCC2)s1 (configuration not stated),109*,1,86*,6061,100*,.
O=[N+]([O-])c1nn(-c2ccccc2)[n+]([O-])c1N1CCN(c2ccccc2F)CC1,-2,144*,-4,1985,0,8
C/C=C/C(=O)OCC(=O)Nc1c(Cl)cccc1Cl,-1,10,-3,16870*,-2,6
COC(=O)C1C(c2ccccc2)C(C(=O)OCc2ccco2)C1c1ccccc1 (configuration not stated),-7,-8,7,20681*,6,-5
CCOc1ccc(C2C(C(N)=O)=C(C)Nc3ncnn32)cc1OC (configuration not stated),3,0,8,3082,-3,.
O=C1CCCc2nc(N3CCN(Cc4ccccc4)CC3)ncc21,2,-6,9,17293*,?,22
COc1ccc(N2CC(C(=O)N[C@@H](C)C(=O)NC3CCCCC3)CC2=O)cc1 (some centres not stated),0,1,4,5316,0,9
COc1ccc(-c2csc(NC(=O)C3CCN(c4ncnc5sc(C)c(C)c45)CC3)n2)cc1OC,1,-17,5,4597,6,.
O=C(C1=C(O)C(=O)N(c2nccs2)C1c1ccccc1)c1cc2ccccc2o1 (configuration not stated),24,227*,?,10296,-12,17
CCOC(=O)c1c(C)[nH]c(C)c1C(=O)CSc1ncccn1,-1,3,5,21577*,4,19
CCn1c(SCC(=O)c2ccc(Br)cc2)nnc1C(C)NC(=O)Cc1ccc(OC)cc1 (configuration not stated),-10,1,-5,17649*,-4,4
Cn1c(=O)c2c(nc(CN3CCN(C(=O)c4ccco4)CC3)n2CCc2ccccc2)n(C)c1=O,-1,0,3,21635*,3,21
Cc1ccccc1CN1CCN(CC(=O)NCc2ccccc2)C1=O,-1,-3,-2,20841*,-3,20
Cc1noc(C)c1S(=O)(=O)Nc1ccc2c(c1)C(=O)N([C@H](C)CO)C[C@H](C)[C@@H](CN(C)Cc1ccc(C(=O)O)cc1)O2,2,3,0,3121,0,.
COc1ccc(NC(=O)C2CCCCN2S(=O)(=O)c2ccc(F)cc2)cc1 (configuration not stated),-2,0,-4,4260,0,-15
Cc1csc(-c2cc(C(=O)NCc3ccc(F)cc3)n[nH]2)c1,-1,.,-5,3747,0,.
CCN(CC)C(=O)C(C)OC(=O)COc1ccc(Cl)cc1C (configuration not stated),-3,4,-2,22121*,-1,22
Cc1nccn1CCCN1C(=O)CNC1=S,1,-1,2,2486,-1,-3
SMILES,Anthrax LF prot,MazF activator,BoNT-F LC inh,Bead autofluor,BoNT-A LC inh2,VHR inh abs
COc1ccc(CC(=O)N2CCN(C)CC2)cc1,-2,2,-2,16186*,0,14
Cc1ccc(S(=O)(=O)Nc2cccc3c2O[C@H](CN(C)Cc2ccccc2)[C@@H](C)CN([C@H](C)CO)C3=O)cc1,-5,4,-4,2933,-1,.
CCN(CC)C(=O)C1CCCN(Cc2ccc(OC)c(C)c2)C1 (configuration not stated),-2,-6,2,16141*,2,-4
Cc1cccc(CSc2nnc(NC(=O)c3ccco3)s2)c1,-3,6,-7,24019*,-4,1
COc1ccc(OC(=O)c2cccc(S(=O)(=O)N3CCCC3)c2)cc1,-3,-1,-5,24453*,-5,6
CCOC(=O)Cc1csc(NC(=O)c2c(-c3ccccc3)noc2C)n1,0,-1,0,10311,0,40
CC(NC(=O)c1cccc(F)c1)C(c1cccs1)N1CCN(C)CC1 (configuration not stated),1,-2,-5,23669*,-5,18
COc1cc(/C=N/N2CCN(c3ccccc3OC)CC2)ccc1OC(C)=O,42*,-2,?,3650,0,-4
CCn1c(SCC(=O)Nc2ccc(Cl)cc2)nc2nc3c(cc2c1=O)CCCC3,-2,-8,5,7489,2,60*
CCCCn1c(SCC(=O)NCc2ccco2)nc2ccccc2c1=O,.,-8,.,.,.,37
CCOC(=O)CN(C(=O)CSc1nnc(-c2ccc(OC)c(OC)c2)o1)c1ccccc1,1,1,-2,20211*,?,-4
O=C(NC1CCCC1)c1cnn2c(C(F)(F)F)cc(-c3ccc4c(c3)OCO4)nc12,2,76*,7,9056,2,-7
O=C(C1CCC(=O)N1Cc1ccccc1Cl)N1CCN(c2ccc(F)cc2)CC1 (configuration not stated),4,1,-2,2793,0,13
CCOc1ccc(CCNC(=O)CN(C)S(=O)(=O)c2ccc3c(c2)CCC(=O)N3)cc1OCC,-2,-6,-2,23279*,-2,8
O=C(O)c1ccc2c(c1)C(c1ccccc1)OC2=O (configuration not stated),-13,2,16,16408*,12,15
Cn1cc(-c2nnnn2-c2ccc(Cl)cc2)c(C(F)(F)F)n1,-1,1,1,23367*,1,-14
Cn1cc([C@@H]2C[C@H]3CN(Cc4cccc(Cl)c4)C(=O)[C@]34CCCN24)c2ccccc21,4,-20,-20,17603*,10,8
CNc1c(NS(=O)(=O)c2ccc(Br)cc2)c(=O)oc2ccccc12,2,10,-31,3772,0,22
CN(C)S(=O)(=O)c1ccc(C(=O)OCC(=O)Nc2ccccc2OC(F)F)cc1,-2,-7,-4,23884*,-2,27
COCC(C)NC(=O)C(C)Oc1ccccc1 (configuration not stated),-2,4,-2,2082,0,-7
CCOc1ccc(Nc2oc(-c3cccc(Cl)c3)nc2C#N)cc1,-4,1,2,23170*,?,31
Cc1cc(C)c2c(CN3CCN(C)CC3)cc(=O)oc2c1,-1,4,-5,16812*,-2,-1
CCCc1cc(C(=O)OCC(=O)NCCc2ccccc2)sc1C,-4,5,-2,3074,-1,.
CC1(c2ccc([N+](=O)[O-])cc2)Nc2ccccc2S1 (configuration not stated),0,-5,-17,3935,2,21
CCN(CC)c1ccc(-c2c(C#N)c(N)nc(OC)c2C#N)cc1,-4,75*,2,4464,0,10
